The supplement of paper PMC12494721
Structures can show the parent of a compound that is named as a salt.

These compounds were tested on Ruminococcus gnavus DSM 108212 (assay: growth (OD595) fold change vs plate DMSO controls (fold change (ratio)); higher = more growth). Conditions: incubation time: 27 h, anaerobic, 37 °C.
In short: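 Anaerobic 27 h, 37 °C mGAM 96-well cultures were shaken, then read for absorbance at 595 nm. Values were blank-subtracted and corrected for compound background using 20 µM compound solutions in water. A calibration factor of 5 converted them to OD. Growth is the fold change versus the median of plate DMSO controls. Fold changes above 1.5 were set to NA, and values are the mean of 2 biological replicates.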

Question: For NS(=O)(=O)c1cc2c(cc1C(F)(F)F)NCNS2(=O)=O [Hydroflumethiazide] (20 µM), which growth is on record?
Answer: Its growth is 0.941.

Question: How did the growth turn out when Nc1nc(/C(=C/CC(=O)O)C(=O)N[C@@H]2C(=O)N3C(C(=O)O)=CCS[C@H]23)cs1 [Ceftibuten] (20 µM) was run?
Answer: Its growth is 1.27.

Question: Which growth does the source give for O=C(O)Cc1ccc(-c2ccccc2)cc1 [Felbinac] (20 µM) here?
Answer: Its growth is 1.01.

Question: Nc1nnc(-c2cccc(Cl)c2Cl)c(N)n1 [Lamotrigine] (20 µM) was tested. Which growth did it give?
Answer: The growth was 0.963.

Question: How did the growth turn out when Nc1nc(=O)c2nc(CNc3ccc(C(=O)N[C@@H](CCC(=O)O)C(=O)O)cc3)cnc2[nH]1 [Folic acid] (20 µM) was run?
Answer: Its growth is 0.783.

Question: With Nc1ccc(S(=O)(=O)NC(=O)c2ccccc2)cc1 [Sulfabenzamide] (20 µM) as the compound, how does the growth read?
Answer: Its growth is 1.1.

Question: With CCC(=O)O[C@]1(C(=O)SCF)[C@H](C)C[C@H]2[C@@H]3C[C@H](F)C4=CC(=O)C=C[C@]4(C)[C@@]3(F)[C@@H](O)C[C@@]21C [Fluticasone propionate] (20 µM) as the compound, how does the growth read?
Answer: The growth was 0.998.

Question: How did the growth turn out when CCOC(=O)[C@H](CCc1ccccc1)N[C@@H](C)C(=O)N1[C@H](C(=O)O)C[C@@H]2CCC[C@@H]21 [Ramipril] (20 µM) was run?
Answer: Its growth is 1.19.

Question: For CO/N=C(\C(=O)N[C@@H]1C(=O)N2C(C(=O)OCOC(=O)C(C)(C)C)=C(/C=C\c3scnc3C)CS[C@H]12)c1csc(N)n1 [Cefditoren Pivoxil] (20 µM), which growth is on record?
Answer: The growth was 0.996.

Question: With NC[C@H]1O[C@H](O[C@H]2[C@H](O[C@@H]3O[C@H](CO)[C@@H](O)[C@H]3O)[C@@H](O)[C@H](N)C[C@@H]2N)[C@H](N)[C@@H](O)[C@@H]1O [Ribostamycin sulfate salt] (20 µM) as the compound, how does the growth read?
Answer: Its growth is 1.2.
